Screens as filed in PubChem.
BAZ2B inh – BAZ2B (human) inhibition; Q9UIF8; AlphaScreen BAZ2B-H3K14Ac peptide displacement; Potency, µM (top dose mostly 114 µM), inactives show at the highest dose activity change, negative = inhibition, usual class: inhibitors; 360,000 compounds, 4.4% hits; note: % is set by controls: 0 for no effect and ±100 for the full control effect; nearly all actives have a fitted effect of over 60% in size
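In this displacement format the biotinylated H3(5-23) peptide acetylated at Lys14 serves as ligand at 50 nM, with BAZ2B at 50 nM in PBS pH 7.4 containing 0.01% Tween-20. Donor and acceptor beads are 10 ug/mL final.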
HP1b binding inh – inhibitors of HP1-beta chromodomain binding to methylated histone tails | AlphaScreen HP1-beta / biotin-H3K9me3 peptide binding | Potency, µM (doses to about 114 µM), for the others: at the top dose activity change, negative = inhibition, actives largely listed as inhibitors | 390,000 compounds, 0.56% hits | AID 540317; note: nearly all actives have a fitted effect of over 70% in size
Target sequence (P83916 whole entry, looked up): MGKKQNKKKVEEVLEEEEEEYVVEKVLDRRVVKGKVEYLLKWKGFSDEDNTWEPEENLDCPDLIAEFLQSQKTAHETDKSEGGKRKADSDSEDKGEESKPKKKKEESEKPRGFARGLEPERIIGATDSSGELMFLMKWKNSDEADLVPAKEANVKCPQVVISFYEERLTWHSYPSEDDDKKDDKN
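Compound inhibition of the preformed complex between 50 nM HP1-beta and 50 nM biotinylated H3K9me3 peptide was read by AlphaScreen. Buffer was PBS pH 7.4 with 0.01% Tween-20. Incubations ran 30 min at room temperature, with 10 ug/mL donor/acceptor beads.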
ALOX12 inh – blocks human arachidonate 12S-lipoxygenase | P18054 | purified 12hLO, xylenol orange hydroperoxide absorbance | Potency, µM (series often up to 108 µM), without a hit: at the highest dose activity change, negative = inhibition, hits mostly inhibitors | 580,000 compounds, 1.1% hits; note: % is set by controls: 0 for no effect and ±100 for the full control effect
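Purified human 12hLO at 150 nM in 25 mM Hepes, 0.01% Triton X-100, pH 7.0, preincubated 15 min at room temperature with compound. Reaction started with 40 uM arachidonic acid, 30 min at room temperature. Hydroperoxide measured by Fe-xylenol orange, 573/405 nm absorbance ratio.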
Sfp inh – blocks B. subtilis Sfp PPTase activity; AID 1490; Potency, µM, for the others: largest response in the series, negative = inhibition, most hits filed as inhibitors; Biochemical Sfp PPTase activity, qHTS; 310,000 compounds, 3.5% hits; Q9F4F7;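 note: the enzyme is Sfp with the accession as filed and its product quenches rhodamine fluorescence; 0% = enzyme reaction without inhibitor and -100% = no enzyme wells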
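Step 1, compound plus 15 nM Sfp-PPTase, 15 min, room temperature. Step 2, add rhodamine-CoA (5 uM) and BHQ-2-YbbR (12.5 uM). Step 3, read 525/598 nm fluorescence at 0 and 30 min.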
JMJD2A Tudor inh – inhibitors of human JMJD2A Tudor domain. AlphaScreen JMJD2A-Tudor / H3K4me3 peptide binding. Potency, µM (highest dose often 114 µM), for the others: at the highest dose activity change, negative = inhibition, usual class: inhibitors. 390,000 compounds, 4.4% hits. AID 504339; note: % is set by controls: 0 for no effect and ±100 for the full control effect; nearly all actives have a fitted effect of over 50% in size
G9a block – inhibitors of human histone lysine methyltransferase G9a. Q96KQ7. G9a H3K9 monomethylation, AlphaScreen, 2 h. Potency, µM (titrated, usually from 102 µM), without a hit: at the highest dose activity, negative = inhibition, most hits filed as inhibitors. 350,000 compounds, 8.8% hits; note: % is set by controls: 0 for no effect and ±100 for the full control effect; nearly all actives have a fitted effect of over 75% in size
Target sequence (Q96KQ7 913-1193 limits assumed): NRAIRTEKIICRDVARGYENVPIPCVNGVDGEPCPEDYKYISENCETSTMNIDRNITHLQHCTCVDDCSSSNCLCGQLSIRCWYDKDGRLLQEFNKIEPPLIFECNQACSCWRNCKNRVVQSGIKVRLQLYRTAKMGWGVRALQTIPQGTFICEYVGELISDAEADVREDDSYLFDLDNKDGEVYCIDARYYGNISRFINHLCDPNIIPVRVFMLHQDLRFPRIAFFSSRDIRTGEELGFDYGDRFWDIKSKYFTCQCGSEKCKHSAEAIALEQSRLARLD
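Methyltransferase reactions run at room temperature for 2 h (20 nM enzyme, 500 nM biotin-H3K9 peptide, 20 uM SAM) after a 15 min compound preincubation; product detected by AlphaScreen beads and anti-H3K9me1 antibody.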
Numbers without * were called inactive; ? = inconclusive; · = no result shown; ! = not confirmed by another sample; [ ] = remark or other dose. In the library only some 8.7% were active in any assay of this set; here they are far more common. Calls come from the whole dose curve; as a rule, active = well fitted curve in the direction sought with a large enough effect; inconclusive = small, poorly fitted or top-dose-only effect, or another doubt; inactive = no such curve, though single readings can be large; an effect the other way counts as inactive or inconclusive. Potency is the fitted concentration of half-maximal effect.

SMILES | BAZ2B inh | HP1b binding inh | ALOX12 inh | Sfp inh | JMJD2A Tudor inh | G9a block
CCC(=O)Nc1ccccc1C(C)(C)C | · | · | 0% | · | · | ·
CN(Cc1ccco1)S(=O)(=O)c1nnc(NC(=O)c2ccccc2Cl)s1 | -24% | 30% | -3% | -29% | -21% | -27%[59 µM]
CCCNC(=O)N1Cc2ccccc2OC2(CCN(C)CC2)C1 | · | · | 34% | · | · | ·
COc1ccccc1/C=C/C(=O)Nc1ccc(S(=O)(=O)Nc2cc(C)nc(C)n2)cc1 | ? | 9% | ? | -4% | -10% | 35µM*
COc1ccc(Br)cc1/C=C/C(=O)NC(=S)Nc1ccc(Cl)c(C(=O)O)c1 | ? | -5% | ? | -23% | -30% | 32µM*
Cc1ccc(O)c(Nc2c3ccccc3nc3ccccc23)c1 | 35µM* | ? | 0% | -23% | ? | ?
CCOc1ccccc1NC(=O)CN1CCCCCC1 | 50µM* | -13% | -20% | -22% | 3.2µM* | ·
CCCN(Cc1ccc(N(CC)CC)cc1)CC1CC1 | ? | 9% | -25% | 9% | -29% | ?
CS(=O)(=O)N1CCC(Cc2ccc(C(N)=O)cc2)CC1 | · | · | 25% | · | · | ·
COc1cccc(NC(=S)N(CCc2c(C)[nH]c3ccc(C)cc23)Cc2cccs2)c1 | 0% | 9% | ? | -12% | ? | -29%
COC(=O)c1ccc(COc2ccc3c(=O)c(-c4ccccc4OC)c(C)oc3c2)cc1 | · | · | 13% | · | · | ·
Nc1sc2c(c1C(=O)NC1CCS(=O)(=O)C1)CCC2 (configuration not stated) | -36% | 7% | · | 18µM* | 7%[11.4 µM] | 7.1µM*
FC(F)Sc1ccc(NC(=S)NC2CCCC2)cc1 | -1% | 25% | ? | 12% | -14% | 31%
COc1ccccc1NC(=O)CC1CCCN(c2cnn(C)c(=O)c2)C1 (configuration not stated) | · | · | 0% | · | · | ·
CC(NCC(C#N)CCC#N)c1cccc(Br)c1 (configuration not stated) | · | · | -25% | · | · | ·
Cc1ccc(Cl)cc1NC1=C/C(=N\S(=O)(=O)c2cccs2)c2ccccc2C1=O | 10µM* | 4µM*! | -11% | -4% | 2.8µM* | 8.9µM*
COc1ccccc1CNC(=O)CNCCc1ccc(OC)c(OC)c1 | 50µM* | ? | -4% | -9% | 22µM* | ·
COc1nsnc1NS(=O)(=O)c1ccc(NC(=S)NC(=O)c2cccnc2)cc1 | ? | ? | -25% | ? | 11µM* | ·
CN(C)c1ccc(/C=C2\C(=O)Nc3ccccc32)c2ccccc12 | · | · | · | -22% | · | ·
CCOC(=O)N1CCN(c2c(NCCCN(CC)CC)c(=O)c2=O)CC1 | -35% | -3% | 0% | 14% | -18% | 69%[12.7 µM]
O=C(CN1CCN(C(=O)c2cccc(S(=O)(=O)N3CCCC3)c2)CC1)Nc1cccc(F)c1 | 14% | 29% | -30% | · | -12% | 56µM*
CCOC(=O)C1CCN(C(=O)Cn2cnc3sc(C)c(S(=O)(=O)N4CCCCC4)c3c2=O)CC1 | 6% | 32% | -1% | 22% | -2% | 50µM*
CCc1c(C)sc(NC(=O)CSc2nc3c(c(C(F)(F)F)n2)CCc2ccccc2-3)c1C#N | -1% | -4% | ? | 45µM* | -13% | ?
O=C(O)CCN1/C(=C/C=Nc2ccccc2)Oc2ccccc21 | · | 28% | 0% | -14% | 56µM* | ?
CC(C)(C)c1[nH]ncc1[N+](=O)[O-] | 25% | 19% | -5% | 15% | -2% | -4%
SMILES | BAZ2B inh | HP1b binding inh | ALOX12 inh | Sfp inh | JMJD2A Tudor inh | G9a block
N#C/C(=C\c1ccc(O)c(I)c1)c1nc2ccccc2[nH]1 | · | · | -22% | · | · | ·
Cc1nc(-c2ccccn2)sc1C(=O)O | ? | 36% | -30% | -24% | -11%[57.1 µM] | -5%
O=C1COc2ccc(C(=O)COC(=O)/C=C/c3ccc(Br)o3)cc2N1 | 45µM* | -53% | ? | · | ? | 28µM*
COCCCN1CCc2[nH]c(=S)[nH]c(=O)c2C1 | -37% | 13% | -6% | 50µM* | ? | 35µM*
Cc1cc(=O)[nH]c(SCC(=O)c2ccccc2)c1C#N | -6% | 49% | -18% | 20µM* | -14% | ?
COC(=O)C1=C(C)N(c2ccc(C)c(C)c2)/C(=C/c2cccs2)C1=O | -7% | -11% | 26% | 3% | -16% | 4%
O=C(CN1C(=O)/C(=C2/SC(=S)N(CCS(=O)(=O)O)C2=O)c2ccccc21)Nc1cccc(C(F)(F)F)c1 | · | 10µM* | ? | · | 13µM* | ·
CN(C)C1C(=O)C(C(N)=O)=C(O)[C@@]2(O)C(=O)C3=C(O)c4c(O)ccc(Cl)c4C(O)[C@H]3C[C@@H]12 (some centres not stated) | · | · | · | 5% | · | -28%[2.33 µM]
COc1ccc(-c2cc(C3CCN(Cc4ccc([N+](=O)[O-])cc4)CC3)[nH]n2)cc1 | ? | ? | ? | -10% | 45µM* | 45µM*
Cc1cccc(NC(=O)Nc2ccccn2)c1C | 0% | 51% | 2% | 21% | -15%[11.4 µM] | 10%
Cc1cc(NC(=O)CSc2nc3c(c(-c4cccnc4)c2C#N)CCC3)no1 | 79µM* | 22% | ? | 2% | ? | 18%[59 µM]
O=C1c2ccccc2C(=O)N1CCOc1ccccc1Br | 25% | 106% | 0% | 1% | 54% | 116%
O=C(NCCc1ccc2c(c1)OCCO2)c1ccccc1NS(=O)(=O)c1cccs1 | · | · | 1% | · | · | ·
Cc1cc(NC(=O)CSc2ccc3nnc(-c4cccc(F)c4)n3n2)no1 | -2% | 24% | 45µM* | -7% | -1% | 22µM*
FC(F)(F)c1ccccc1-c1cncnc1NCCN1CCOCC1 | · | · | 18µM* | 1% | · | -1%[0.501 µM]
Cc1ccc2nc(SC(C)C(=O)N3CCCC3)[nH]c2c1 (configuration not stated) | -7% | 14% | 0% | 9% | 0% | 28µM*
Nc1nc2ccccc2n1C(=O)c1ccc(F)cc1 | -19% | 1% | 3% | 15% | -18% | ?
COc1ccc(N=Nc2c(C)[nH]c3ccccc23)cc1 | · | ? | ? | · | 50µM* | ·
CSc1nsc(/C=C/Nc2cccc(Cl)c2)c1C#N | ? | -12% | ? | -1% | ? | 10µM*
O=C(O)c1ccc(N/N=C/C(Br)=C/c2ccccc2)cc1 | -34% | -3% | 40µM* | ? | ? | 50µM*
CC(=O)n1c2c(c3ccccc31)OC(N)=C(C#N)C2c1ccc(C(C)C)cc1 (configuration not stated) | -39%[57.1 µM] | 10% | ? | -1% | -35% | ?
COc1cc(NC(=O)CC2=C3CCCCC3NC2=O)cc(OC)c1 (configuration not stated) | · | · | 16% | · | · | ·
Cc1cc(C)nc(SCC(=O)Nc2ccc(S(=O)(=O)Nc3onc(C)c3C)cc2)n1 | 5% | 44% | -8% | 14% | -5% | -16%
COc1ccc2c(C)c(CC(=O)NCc3ccccc3)c(=O)oc2c1C | · | · | -2% | · | · | ·
